# Experimental data from PubChem BioAssay (EPA / NIEHS).
# Calls of active or inactive are those of the source. How the source made its calls: active means hit-call score of the fitted dose curve at least 0.9, where 1 is the maximum; inactive means score below 0.9.
# Experiment: ATG_Sox_CIS: Attagene CIS-FACTORIAL HepG2 Assay for human SRY-box transcription factor (SOX) (AID 2282960)
# Conditions: HepG2 Attagene cis-factorial SOX reporter, mRNA; actives raise or lower the signal
# Outline: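 Read-out: fluorescent RT-PCR products of SOX1-linked reporter transcripts resolved by capillary electrophoresis, fitted bidirectionally against DMSO. Transiently transfected HepG2 cells, 24 h after chemical exposure, endogenous transcription factor activity.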
SMILES,AC50,outcome
CCCCCCCCCCCC#N,103 µM (active),–
O=C(NC(=O)c1c(F)cccc1F)Nc1ccc(Oc2ccc(C(F)(F)F)cc2Cl)cc1F,–,inactive
CC1CCCC1.[C-]#[O+].[C-]#[O+].[C-]#[O+].[Mn],–,inactive
CCCCNP(N)(N)=S,–,inactive
CC(=O)C=Cc1ccccc1,164 µM (active),–
CCC(=O)c1ccc(Cl)cc1,–,inactive
Nc1ccccc1C(=O)Oc1ccc2ccccc2c1,166 µM (active),–
C=CC(=O)OC,–,inactive
CC(C)CCCCCCCOC(=O)c1ccccc1C(=O)OCCCCCCCC(C)C,–,inactive
N#CCNCC#N,–,inactive
CN(C)N,–,inactive
CN1C[C@H](C(=O)N[C@]2(C)O[C@@]3(O)[C@@H]4CCCN4C(=O)[C@H](Cc4ccccc4)N3C2=O)C=C2c3cccc4[nH]cc(c34)C[C@H]21,–,inactive
O=[N+]([O-])C=Cc1ccccc1,20.1 µM (active),–
Nc1ccc(Cl)c(Cl)c1,–,inactive
CCCCOP(=O)(O)OCCCC,–,inactive
O=C(O)CCl,–,inactive
CC(O)CN(CC(C)O)CC(C)O (configuration not stated),–,inactive
Nc1cc(Cl)cc(Cl)c1,–,inactive
O=[N+]([O-])c1ccc(Cl)cc1,–,inactive

SMILES,AC50,outcome
Cc1ccc(C)c2ccccc12,–,inactive
C=CCO,–,inactive
COC(=O)COc1ccc(Cl)cc1Cl,–,inactive
[CH3][Sn]([Cl])([Cl])[Cl],–,inactive
CC(=O)c1cc2c(cc1C)C(C)(C)C(C)CC2(C)C (configuration not stated),–,inactive
Nc1ccc(-c2ccc(N)c(N)c2)cc1N,–,inactive
c1cc(OCC2CO2)ccc1Cc1ccc(OCC2CO2)cc1 (configuration not stated),33.4 µM (active),–
C=CC(=O)OCCCCOC(=O)C=C,–,inactive
c1ccc2c(c1)CCCC2,–,inactive
CCOC(=O)C1OC1(C)c1ccccc1 (configuration not stated),–,inactive
[Cl][Sb]([Cl])[Cl],–,inactive
COc1ncc(F)c2nc(S(=O)(=O)Nc3c(F)cccc3F)nn12,–,inactive
CC(C)[C@@H](C(=O)O[C@@H](C#N)c1cccc(Oc2ccccc2)c1)c1ccc(Cl)cc1,–,inactive
C[C@]12CC[C@H]3[C@@H](CC[C@@]45O[C@@H]4C(O)=C(C#N)C[C@]35C)[C@@H]1CC[C@@H]2O,–,inactive
O=[N+]([O-])c1cc([N+](=O)[O-])c2ccccc2c1,–,inactive
O=C(O)C(Br)Br,–,inactive
C=CC(=O)OCCO,–,inactive
CCCCCCCCCCCCCCCC[N+](C)(C)C,100 µM (active),–
